This is one part of a sample in which hits are shown more often than they occur.
GIRK2 activator – activators of NPY4-receptor-primed GIRK2 channels, summary, cell-based, HEK293, thallium flux; G protein-activated inward rectifier potassium channel 2 (Homo sapiens), P48051; activation (% efficacy), % for hits at 37.5 µM; HEK293 GIRK2/NPY4 cells, thallium flux fluorescence; 34,000 tested, under 10 active;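 active means primary screen hit, no activity in plain HEK293 cells, and in GIRK2-only cells above 5% efficacy rising with concentration; inactive means the rest, including fluorescent compounds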;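 further: efficacy is normalized control-subtracted fluorescence 15 s after thallium addition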
Target sequence (P48051 whole entry, looked up): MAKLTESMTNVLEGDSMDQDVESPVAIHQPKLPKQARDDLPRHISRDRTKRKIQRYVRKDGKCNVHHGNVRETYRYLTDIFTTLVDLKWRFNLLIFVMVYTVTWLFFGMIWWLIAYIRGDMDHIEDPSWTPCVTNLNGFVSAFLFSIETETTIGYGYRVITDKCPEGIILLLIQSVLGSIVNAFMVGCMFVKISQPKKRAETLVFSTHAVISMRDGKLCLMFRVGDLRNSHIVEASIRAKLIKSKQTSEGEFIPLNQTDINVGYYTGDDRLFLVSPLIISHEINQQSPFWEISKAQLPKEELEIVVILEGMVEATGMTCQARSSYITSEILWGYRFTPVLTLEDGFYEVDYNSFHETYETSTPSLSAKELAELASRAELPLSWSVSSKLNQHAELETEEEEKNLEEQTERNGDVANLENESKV
AMPAR-TARP mod – modulators of GluA2-stargazin AMPA receptor complexes, primary screen, cell-based, membrane potential dye. HEK293 GluA2+stargazin, membrane potential dye (FDSS), glutamate EC50; hits were called plate by plate, in both directions. calls only at 30 µM. 3.5% of 40,000 active. AID 1259245, 2017;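 active means any of four per-well response measures lying three or more SD from its plate-wide compound average, in either direction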
Calls only.

Screening O=S(=O)(NCC(O)(c1ccco1)C1CC1)c1cc(F)ccc1F (stereo not given) returned GIRK2 activator inactive and AMPAR-TARP mod inactive.
COc1ccc(S(=O)(=O)N2CCCOC2CNC(=O)C(=O)NCCC(C)C)cc1C (stereo not given) was read as AMPAR-TARP mod inactive.
`CCOC(=O)c1sc(NC(=O)c2ccnn2C(C)C)c(C#N)c1C` gave GIRK2 activator inactive.
`O=C(c1ccc2c(c1)OCO2)N1CCN(c2nccn2-c2ccccc2F)CC1` gave GIRK2 activator inactive and AMPAR-TARP mod inactive.
Screening CCOc1ccc(S(=O)(=O)NCC2CCN(C3CCCC3)CC2)cc1C returned GIRK2 activator inactive and AMPAR-TARP mod active.
`COc1ccc(-c2csc(NC(=O)c3ccc(S(=O)(=O)C(C)C)cc3)n2)cc1OC` gave AMPAR-TARP mod inactive.
Screening CSc1cccc(NC(=O)NCCNc2nc(C)cc(N(C)C)n2)c1 returned GIRK2 activator inactive and AMPAR-TARP mod inactive.
For Cc1ccc(Cl)cc1N1CCN(C(=O)c2cc3cc(Br)ccc3oc2=O)CC1 the results were GIRK2 activator inactive and AMPAR-TARP mod inactive.
CC(C)c1ccccc1NC(=O)c1cc(-c2cccs2)nn1C was read as GIRK2 activator inactive and AMPAR-TARP mod inactive.
For CSCCC(C)(O)CNC(=O)c1cc2ccccc2oc1=O (stereo not given) the results were GIRK2 activator inactive and AMPAR-TARP mod inactive.
Cc1ccc(/C=C/S(=O)(=O)NCCCn2nc(-c3ccc(Cl)cc3)ccc2=O)cc1 was read as GIRK2 activator inactive and AMPAR-TARP mod inactive.
For Cc1cccc(NC2SC(=O)N(C(C)C)C2=O)c1 (stereo not given) the results were GIRK2 activator inactive and AMPAR-TARP mod inactive.
Cc1ccc(-c2cc(C(F)F)n3ncc(C(=O)n4c(C)nc5ccccc54)c3n2)cc1 was read as AMPAR-TARP mod inactive.
O=S(=O)(NCC(O)c1ccc(C(F)(F)F)cc1)c1ccc(Br)s1 (stereo not given) was read as AMPAR-TARP mod active.
Screening Cc1cc(C)c(NS(=O)(=O)c2ccc(N3C(=O)C(C)CS3(=O)=O)cc2)c(Cl)c1 (stereo not given) returned GIRK2 activator inactive and AMPAR-TARP mod inactive.
For O=C(NC12CC3CC(CC(C3)C1)C2)N1CCC(c2cccs2)CC1 the results were GIRK2 activator inactive and AMPAR-TARP mod active.
`COc1cc(NS(=O)(=O)c2ccc3c(c2)CCCC3)ccc1N1CCCCC1=O` gave GIRK2 activator inactive and AMPAR-TARP mod active.
COCCn1c(-c2ccc([N+](=O)[O-])cc2)nc2sc3ccccc3c(=O)c2c1=O was read as GIRK2 activator inactive and AMPAR-TARP mod active.
COc1ccc2nc(-c3ccc(F)c(NC(=O)C4CCCC4)c3)cn2n1 was read as GIRK2 activator inactive.
Screening Cc1nc2ccc(NC(=O)c3ccc(Cn4ccnc4)cc3)cc2s1 returned GIRK2 activator inactive and AMPAR-TARP mod inactive.
O=C(Cc1cccs1)N1CCN(c2cc(N3CCCC3)ncn2)CC1 was read as GIRK2 activator inactive and AMPAR-TARP mod active.
Screening O=C(COc1ccccc1F)NCC1CCN(Cc2cccs2)CC1 returned GIRK2 activator inactive.
For O=C(Nc1cc(-c2ccccc2)nn1CCO)c1ccc(Cl)s1 the results were GIRK2 activator inactive and AMPAR-TARP mod active.
COc1cccc(C(CNC(=O)C2CCN(S(C)(=O)=O)CC2)N2CCOCC2)c1 (stereo not given) was read as GIRK2 activator inactive and AMPAR-TARP mod inactive.
For COc1ccc(Br)cc1S(=O)(=O)N1CCCCCC1 the results were AMPAR-TARP mod active.
`Cc1cc(C)c2sc(NC(=O)c3ccnn3C)nc2c1` gave GIRK2 activator inactive.
Screening Cc1cn2c3c(=O)n(CC(N)=O)c(=O)n(C)c3nc2n1-c1ccc(Br)cc1 returned AMPAR-TARP mod inactive.
Cc1cnc2c(c1SCCN1CCCCC1)c(=O)n(C)c(=O)n2C was read as GIRK2 activator inactive and AMPAR-TARP mod active.
`Cc1ccc(CNC(=O)c2cnc3c(c(C)nn3-c3ccc(F)cc3)c2Cl)cc1` gave GIRK2 activator inactive and AMPAR-TARP mod inactive.
`CCSc1nn(CC(=O)Nc2cccc(SC)c2)c(N)c1S(=O)(=O)c1ccc(C)cc1` gave AMPAR-TARP mod inactive.
`COc1ccc(CCNC(=O)CC2CCCCN2S(=O)(=O)c2ccc(C)cc2)cc1` (stereo not given) gave AMPAR-TARP mod inactive.
C=Cc1ccc(CN2C(=O)N(c3ccc(CC)cc3)C3CS(=O)(=O)CC32)cc1 (stereo not given) was read as AMPAR-TARP mod active.
For CCOC(=O)c1c(C)c(C(=O)NCc2ccco2)c(C)n1CC the results were GIRK2 activator inactive and AMPAR-TARP mod active.
`O=C(NCCc1csc2nc(-c3cccs3)nn12)Nc1cccs1` gave GIRK2 activator inactive and AMPAR-TARP mod inactive.
